For assay [1] the following is noted: Ebola virus entry assay, green fluorescence channel.
For assay [2] the following is noted: Ebola virus entry assay, blue channel fluorescence.
The conditions of assay [3]: Ebola virus entry assay, ratio channel.
For assay [4] the following is noted: Ebola virus entry assay, green channel fluorescence.
The conditions of assay [5]: Ebola virus entry assay, reporter ratio channel; Channel type: primary.
For assay [6] the following is noted: Ebola virus entry assay, blue channel (ratio component).

For part of these data: Potency and affinity values are given separately. The source made the active and inactive calls. How the calls were made is not given here.

These results are taken from PubChem BioAssay (NCATS).
Wherever efficacy is given: 0% is about no effect.

As for `Oc1c(Cl)cc(Cl)cc1Sc1cc(Cl)cc(Cl)c1O`, the efficacy in assay [1] was -26.7% (inactive). For the same compound, the values for the AC50 in assay [2], in assay [3] and in assay [5] were 11.2 µM (active), 22.4 µM (active) and 22.4 µM (active), respectively. In assay [4], the result was inactive.
As for `C/C=C(/C(=C/C)c1ccc(O)cc1)c1ccc(O)cc1`, the efficacy in assay [1] is -16.1% (inactive). In addition, in assay [2], the AC50 is 28.2 µM (active). In addition, the result in assay [3], in assay [4] and in assay [5] was inactive.
On to `CCCOc1ccc(C(=O)OCCN(CC)CC)cc1N`, for which, in assay [1], the efficacy was 35% (inactive). Besides, the AC50 in assay [2] was 39.8 µM (active); in assay [3], 22.4 µM (active); in assay [5], 22.4 µM (active). Further, the compound was classed as inactive in assay [4].
Regarding `CCCOc1ccc2nc(NC(=O)OC)[nH]c2c1`, in assay [1], the efficacy was -28.5% (inactive). For the same compound, the figures for the AC50 in assay [2], in assay [3] and in assay [5] were 0.501 µM (active), 0.562 µM (active) and 0.562 µM (active), respectively. In assay [4], the call was inactive.
With `CC(C)OC(=O)C(C(=O)OC(C)C)=C1SC=CS1`, in assay [1], the efficacy was -38.6% (inactive). For the same compound, the AC50 in assay [2] is 39.8 µM (active). The outcome in assay [3], in assay [4] and in assay [5] was inactive.
As for `CCOC(=O)[C@H](CCc1ccccc1)N[C@H]1CS[C@H](c2cccs2)CN(CC(=O)O)C1=O`, in assay [1], the efficacy was 24% (inactive). For the same compound, the compound was classed as inactive in assay [2], in assay [3], in assay [4] and in assay [5].
In the case of `C=CCOc1ccccc1OCC(O)CNC(C)C` (stereo unspecified), the efficacy in assay [1] is -13.2% (inactive). Further, the concentration at half-maximal activity (AC50) in assay [2], in assay [3] and in assay [5] was 14.1 µM (active) throughout. In addition, the compound was called inactive in assay [4].
With `C[N+]1(CC2COC(c3ccccc3)(c3ccccc3)O2)CCCCC1` (stereo unspecified), the efficacy in assay [1] is 25% (inactive). The compound was classed as inactive in assay [2], in assay [3], in assay [4] and in assay [5].
In the case of `Oc1c(Cl)cc(Cl)c(Cl)c1Cc1c(O)c(Cl)cc(Cl)c1Cl`, the efficacy in assay [1] is 19.2% (inactive). The results for the half-maximal activity concentration (AC50) in assay [2], in assay [3] and in assay [5] were 28.2 µM (active), 15.8 µM (active) and 15.8 µM (active), respectively. Also, in assay [4], the outcome was inactive.
For `Cc1cc(N)c2cc(NC(=O)Nc3ccc4nc(C)cc(N)c4c3)ccc2n1`, the efficacy in assay [1] is 18% (inactive). Besides, the AC50 in assay [2] is 22.4 µM (active); in assay [3], 20 µM (active); in assay [5], 20 µM (active). The compound was called inactive in assay [4].
Consider `CC(C)NCC(O)c1ccc2ccccc2c1` (stereo unspecified), for which the efficacy in assay [1] was 20.8% (inactive). The AC50 was 31.6 µM (active) in assay [2], 25.1 µM (active) in assay [3] and 25.1 µM (active) in assay [5]. In assay [4], the result was inactive.
For `CCOCC(O)COc1ccc(NC(=O)CC[S+](C)C)cc1` (stereo unspecified), the efficacy in assay [1] is -21.6% (inactive). In addition, the result in assay [2], in assay [3], in assay [4], in assay [5] and in assay [6] was inactive.
As for `CCN(CC)CCNC(=O)c1cc(Br)c(N)cc1OC`, the efficacy in assay [1] was 15.9% (inactive). Besides, the outcome in assay [2], in assay [3], in assay [4], in assay [5] and in assay [6] was inactive.
As for `COc1cc([C@H]2Oc3cc([C@H]4Oc5cc(O)cc(O)c5C(=O)[C@@H]4O)ccc3O[C@@H]2CO)ccc1O`, in assay [1], the efficacy was 13.5% (inactive). Moreover, the results for the AC50 in assay [2] and in assay [5] were 39.8 µM (active) and 44.7 µM (active), respectively. Further, the result in assay [3] and in assay [4] was inactive.
Turning to `O=c1[nH]c(=O)c2[nH]c(=O)[nH]c2[nH]1`, in assay [1], the efficacy is 22% (inactive). Moreover, the compound was classed as inactive in assay [2], in assay [3], in assay [4], in assay [5] and in assay [6].
As for `C/C=C/c1ccc(OC)cc1`, in assay [1], the efficacy was -25.2% (inactive). The outcome in assay [2], in assay [3], in assay [4], in assay [5] and in assay [6] was inactive.
Consider `Cc1ccc(O)c(-n2nc3ccccc3n2)c1`, for which, in assay [1], the efficacy is 21% (inactive). Further, the compound was classed as inactive in assay [2], in assay [3], in assay [4], in assay [5] and in assay [6].
With `CCCc1cc(C(N)=S)ccn1`, the efficacy in assay [1] is -10.8% (inactive). Further, the outcome in assay [2], in assay [3], in assay [4], in assay [5] and in assay [6] was inactive.

The term AC50 denotes the midpoint of the concentration-response curve, whichever way the signal moves.
